Drawing on PubChem BioAssay AID485270 (The Scripps Research Institute Molecular Screening Center, 2010), this text covers inhibition for 86 compounds.

“And” between values parts separate entries of the source, which are not always exact repeats. Equal values may be shown once. Among all 330,000 compounds or so, about 5,800 (1.8%) were called active. No stated cut-off is given here; in the data, active means inhibition mostly above about 38% (no sharp cut-off); inactive means mostly below about 40%. Many of the other results were omitted from the sample, so actives are more common in it than they were. Some structures have more than one record in an assay (separate samples or runs), and their calls can disagree.

Orexin/Hypocretin receptor type 1 (Homo sapiens), sequence (O43613 whole entry, looked up): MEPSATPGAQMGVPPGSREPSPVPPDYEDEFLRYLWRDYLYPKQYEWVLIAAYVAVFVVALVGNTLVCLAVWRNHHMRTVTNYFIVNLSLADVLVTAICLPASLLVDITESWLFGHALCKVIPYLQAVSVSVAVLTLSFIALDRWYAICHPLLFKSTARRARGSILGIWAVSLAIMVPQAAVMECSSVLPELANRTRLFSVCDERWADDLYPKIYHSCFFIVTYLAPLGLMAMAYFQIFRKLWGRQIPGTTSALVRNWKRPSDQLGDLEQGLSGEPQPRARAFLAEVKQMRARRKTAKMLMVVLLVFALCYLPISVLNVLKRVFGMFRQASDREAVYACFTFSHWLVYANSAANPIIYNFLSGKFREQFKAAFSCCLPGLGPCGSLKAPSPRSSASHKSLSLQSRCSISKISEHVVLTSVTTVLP

This assay has as its target Orexin/Hypocretin receptor type 1 (Homo sapiens) (UniProt O43613). Nature of the assay: antagonists of human orexin 1 receptor (OX1R) (AID 485270).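 Further: 0% = agonist challenge alone and 100% = reference antagonist.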 The conditions noted are these: OX1R-expressing cells, FRET antagonist read-out; at 6.6 µM; stronger effect = higher value.
For `Cc1ccccc1N1CC(C(=O)Nc2ccc(S(=O)(=O)N3CCCC3)cc2)CC1=O` (stereo unspecified), the inhibition was 15.4% (inactive).
Under `CCn1c(Cc2cccs2)nnc1SCC(=O)c1ccc(C)cc1` stands 14.7% (inactive); under `CC(C)(C)c1cc[n+](-c2[nH]c(=O)sc2/C=N/N=C(\[O-])c2ccccc2)cc1`, 59.4% (active); under `CN(Cc1ccccc1)C(=O)COC(=O)/C=C/c1ccc2c(c1)OCO2`, 4.7% (inactive).
Regarding `CC1CCCCC1NC(=O)C1CCCN1S(=O)(=O)c1cccc2nsnc12` (stereo unspecified), the inhibition is 73.9% (active).
In the case of `Cc1ccc(CNC(=O)CCNS(=O)(=O)c2cccc3nonc23)cc1` it was 9.03% (inactive); in that of `O=C(NCc1ccco1)C1CCCN(S(=O)(=O)c2ccccc2)C1` (stereo unspecified), 22.4% (inactive).
Under `Cc1ccc2nsnc2c1S(=O)(=O)N1CCCC1C(=O)O` (stereo unspecified) stands 30.4% (inactive); under `Cc1ccccc1SCC(=O)OCC(=O)N1CC(=O)Nc2ccccc21`, 0.4% (inactive).
In the case of `N#Cc1nc(-c2cccc3ccccc23)oc1N` it was 71.4% (active); in that of `O=C(CCc1ccc(S(=O)(=O)N2CCOCC2)cc1)OCC(=O)c1ccc(Br)cc1`, 4.77% (inactive); in that of `COc1cccc(N2CCN(C(=O)C3CCCN(S(=O)(=O)c4cnc[nH]4)C3)CC2)c1` (stereo unspecified), 4.15% (inactive).
With `COc1cccc(/C=N/NC(=O)c2[nH]nc3c2CCc2ccccc2-3)c1O`, the inhibition is 75.7% (active).
Under `CCOC(=O)CCCCCC(=O)Nc1ccc2c(c1)CC(=O)N([C@@H](C)CO)C[C@H](C)[C@@H](CN(C)Cc1ccccc1)O2` stands 0.83% (inactive); under `COc1ccc(-c2c(C#Cc3ccsc3)c3cc(-c4ccc(CN5CCOCC5)cc4)ccc3n2C)cc1`, 8.67% (inactive); under `Cc1ccc(C(=O)Nc2ccc3c(c2)OCCO3)cc1S(=O)(=O)N1CCOCC1`, 1.11% (inactive).
Under `O=C(N/N=C/c1c(Cl)[nH]c2ccccc12)c1sc2ccccc2c1Cl` stands 100% (active); under `CCn1nnnc1SCC(=O)c1ccc(C)cc1C`, 12.5% (inactive).
Take `CCN(CC)c1ccc(/C=N/NC(=O)CNC(=O)c2cccnc2)cc1`: the inhibition was 3.18% (inactive).
For `Cc1ccsc1C(=O)NNC(=O)COc1ccc(Br)cc1`, the inhibition was 3.22% (inactive).
Under `COc1ccc(C(=O)OCC(=O)Nc2ccc3[nH]c(=O)[nH]c3c2)c(OC)c1OC` stands 18% (inactive); under `CC(NC(=O)c1ccccc1F)c1cccc2ccccc12` (stereo unspecified), 29.1% (inactive); under `C=CC[C@@H](CC(=O)N[C@@H](CO)Cc1ccccc1)C(=O)NCCOC(=O)[C@@H](CC=C)CC(=O)OC(C)(C)C`, 14.3% (inactive).
In the case of `COc1cc(Cl)c(C)cc1NC(=O)CSc1nnc(CN2CCCC2)o1` it was 3.58% (inactive); in that of `COC(=O)c1sccc1NC(=O)CSc1ccccc1NS(=O)(=O)c1cc(Cl)ccc1Cl`, 60.7% (active); in that of `Cn1nnnc1SCC(=O)Nc1cccc(S(=O)(=O)N2CCCCC2)c1`, 12% (inactive).
In the case of `CC(C)(C)NCC(O)COc1cccc2[nH]c(=O)[nH]c12` (stereo unspecified) it was 8.82% (inactive); in that of `COc1cc(S(=O)(=O)N2CCN(C(=O)C3CC3)CC2)ccc1NC(C)=O`, 10.5% (inactive); in that of `O=C(Nc1ccc2ccccc2c1)Nc1ccc2snnc2c1`, 60.2% (active).
Take `CCNC(=O)N(CC)C[C@H]1N[C@@](CC)(C(=O)OC)[C@H]2C(=O)N(Cc3ccccc3)C(=O)[C@@H]12`: the inhibition was -4.57% (inactive).
In the case of `Cc1cc([N+](=O)[O-])ccc1NC1CCCC1` it was 10.2% (inactive).
Under `O=C(COC(=O)Cc1ccc([N+](=O)[O-])cc1)NC1CCCCCC1` stands 2.43% (inactive); under `CC(=O)N1c2ccccc2N(Cc2ccc([N+](=O)[O-])cc2)C(=O)C1(C)C`, 15.5% (inactive); under `N#Cc1c(NCCO)ccc([N+](=O)[O-])c1NCCO`, 49.8% (active).
Under `CC(C)(C)n1cnnc1Sc1ccc([N+](=O)[O-])cn1` stands 36.8% (inactive); under `COc1ccc(C(=O)OCC(=O)c2ccc(C)c(S(=O)(=O)N3CCOCC3)c2)cc1OC`, 27.8% (inactive); under `O=C(O)CCC(=O)Nc1nc2ccc([N+](=O)[O-])cc2s1`, 78.8% (active).
With `Cc1ccc(NC(=O)CN2CCC(C(N)=O)CC2)cc1[N+](=O)[O-]`, the inhibition was 50.4% (active).
In the case of `CC(C)(C)c1ccc(C(=O)NCC(=O)OCN2C(=O)c3ccccc3C2=O)cc1` it was -0.82% (inactive); in that of `COc1ccc(NS(=O)(=O)c2cccc3nsnc23)cc1Cl`, 12.4% (inactive).
Turning to `Cc1onc(-c2ccccc2Cl)c1C(=O)OCC(=O)c1ccccc1`, the inhibition was 21.4% (inactive).
For the compound `CC[C@@H]1CCCCc2ccccc2[C@@H](C(=O)C[C@H](O)CC(C)=O)OC1=O`, the inhibition was 5.92% (inactive).
Consider `O=C(COC(=O)c1ccc(Br)o1)NC12CC3CC(CC(C3)C1)C2`, for which the inhibition is 1.86% (inactive).
Under `CC(NS(=O)(=O)c1ccc(OCC(=O)N2CCCC2)cc1)c1ccccc1` (stereo unspecified) stands 2.37% (inactive); under `C=CC[C@@H](CC(=O)N[C@@H](CO)Cc1ccccc1)C(=O)N[C@H](COC(=O)[C@H](CC=C)CC(=O)OC(C)(C)C)Cc1ccccc1`, 3.4% (inactive); under `Cc1ccc(CCNC(=O)c2ccc3nc4ccccc4c(=O)n3c2)cc1`, -3.55% (inactive).
In the case of `Cc1cccn2c(=O)c3cc(C(=O)NCCN4CCOCC4)c(=N)n(Cc4cccnc4)c3nc12` it was 69.1% (active); in that of `Cc1ccc(C(=O)C[n+]2cc(-c3ccccc3)n3c2CCCCC3)cc1`, 9.82% (inactive) and 16.5% (inactive); in that of `CC(=O)Nc1ccc(/C=N/NC(=O)c2cccs2)cc1`, 18.1% (inactive).
In the case of `Cc1cccc(C(=O)N[C@H](C(=O)NCc2cccs2)C(C)C)c1` it was 11.5% (inactive); in that of `COc1ccccc1N1CC(C(=O)Nc2ccc(S(=O)(=O)N3CCOCC3)cc2)CC1=O` (stereo unspecified), 91.1% (active); in that of `Cc1ccc2c(c1)c1ncn(Cc3ccc(F)cc3)c(=O)c1n2C`, 8.56% (inactive).
As for `COc1cc2ccccc2cc1C(=O)N1CCOCC1`, the inhibition is 9.14% (inactive).
Under `C[C@@H]1CN([C@H](C)CO)C(=O)c2cc(NC(=O)NC3CCCCC3)ccc2O[C@H]1CN(C)S(C)(=O)=O` stands 0.78% (inactive).
Under `Cc1noc(C)c1S(=O)(=O)N(CC(=O)NCc1ccc(Cl)cc1)c1ccc2c(c1)OCO2` stands 80.7% (active).
In the case of `Cc1ccc(S(=O)(=O)N(CC(=O)N2CCc3ccccc3C2)c2cccc(Cl)c2)cc1` it was 40% (inactive); in that of `Cc1ccc(-c2noc(CSc3nnnn3-c3ccccc3)n2)cc1`, 5.93% (inactive).
Consider `COc1cc(/C=C2\Oc3ccc(C#Cc4ccc(O)cc4)cc3C2=O)cc(OC)c1`, for which the inhibition was 2.43% (inactive).
Under `O=C(c1ccc2c(c1)OCO2)N1CCOCC1` stands 14.4% (inactive); under `Cc1ccc(C)c(N2CCN(C(=O)CCc3nc(-c4cccc(C(F)(F)F)c4)no3)CC2)c1`, 5.16% (inactive).
In the case of `CC(NC(=O)COC(=O)Cn1cc(C(F)(F)F)ccc1=O)c1ccccc1` (stereo unspecified) it was 3.44% (inactive).
Under `Cc1ccc(-c2noc(CSc3nnc(-c4ccccc4)n3C)n2)cc1` stands 14.3% (inactive); under `COc1ccccc1CNC(=O)c1ccc(Cl)c(S(=O)(=O)N2CCCC2)c1`, 16.6% (inactive).
For `CC(=O)N1CCCc2cc(S(=O)(=O)N3CCCC(C(=O)NCc4ccc(Cl)cc4)C3)ccc21` (stereo unspecified), the inhibition is 10.5% (inactive).
Under `Cc1cccc(-c2nc3ccc(C(=O)NCCN4CCN(C)CC4)cc3nc2-c2cccc(C)c2)c1` stands 17.7% (inactive); under `CN(C(=O)CSc1nnnn1-c1ccccc1)C1CCCCC1`, 9.05% (inactive); under `O=C(COC(=O)/C=C/c1cccc(Cl)c1)NCc1cccs1`, 5.6% (inactive).
Under `CC(=O)N1c2ccc(S(=O)(=O)N3CCCC(C(=O)Nc4cccc(Cl)c4)C3)cc2CC1C` (stereo unspecified) stands 2.16% (inactive); under `O=C(Cn1c[n+](CC(=O)c2ccc([N+](=O)[O-])cc2)cn1)c1ccc([N+](=O)[O-])cc1`, 41% (active) and 49.5% (inactive).
For `COCCCNC(=S)NC(=O)c1ccccc1`, the inhibition was 6.25% (inactive).
`Cc1nc(C)c(-c2nnc(-c3cccc(S(=O)(=O)N(C)C)c3)o2)cc1C(=O)NN`: the inhibition is 1.5% (inactive).
In the case of `COc1cc(C=NNC(=O)c2cccnc2)ccc1OC(=O)c1ccccc1F` it was 8.6% (inactive).
Under `CC(CNC(=O)Cn1cnc2c(OCc3ccccc3)ncnc21)c1ccccc1` (stereo unspecified) stands 3.56% (inactive); under `O=C1OCCN1C(=O)[C@H]1[C@H](c2ccc(F)cc2)C(c2ccccc2)=NN1c1ccc(Br)cc1`, 7.86% (inactive).
In the case of `Cc1ccc2cccc(O)c2[n+]1[O-]` it was 53.1% (active).
For `C=CCC[C@@H](Cc1ccc(F)cc1)C(=O)O[C@H](CNC(=O)[C@H](CC=C)CC(=O)N(CCO)Cc1ccccc1)c1ccccc1`, the inhibition is 13.9% (inactive).
In the case of `COC(=O)c1ccc(CNC(=O)c2ccc(S(=O)(=O)N3CCCCCC3)cc2)cc1` it was 13.9% (inactive); in that of `CCCOc1ccc(Cn2c(O)cc(=O)[nH]c2=O)cc1`, 6.66% (inactive); in that of `O=C(COC(=O)c1ccc(F)cc1)NCC1COc2ccccc2O1` (stereo unspecified), 6.76% (inactive).
Under `O=C(COC(=O)c1n[nH]c2ccccc12)Nc1ccccc1Br` stands 19.4% (inactive).
Under `O=C(CN1C(=O)NC2(CCCCCC2)C1=O)NCc1ccc(F)cc1` stands 6.28% (inactive); under `Cc1ccc(S(=O)(=O)N2[C@@H](c3ccccc3F)C(C(=O)O)=CC[C@H]2c2ccc(Cl)cc2)cc1`, 64.8% (active).
In the case of `O=C1c2ccccc2C(=O)c2c1cccc2N1CCN(C/C=C/c2ccccc2)CC1`, the inhibition was 20.4% (inactive).
Under `CCOc1cccc(/C=C/c2ccc3ccccc3n2)c1OC(C)=O` stands 58.1% (inactive).
In the case of `O=C(COc1cccnc1[N+](=O)[O-])Nc1ccc(Cl)cc1F` it was 9.99% (inactive).
Regarding `N#C/C(=C\c1ccc(-c2cccc([N+](=O)[O-])c2)o1)C(=O)NCCN1CCOCC1`, the inhibition was 43.6% (inactive).
